Out of some 69,000 compounds screened, about 8,600 (12%) showed an effect of 50% or more. The full list was thinned out, with strong results kept by preference.
system: Plasmodium berghei; experiment: Screen against P. berghei liver stage (PbLuc), transformed with Luciferase, at 10uM; format: functional, HepG2; details: tested at 10 uM

SMILES | INHIBITION
COc1cccc(-c2cc(C3=NC(=CN4CCN(C)CC4)NO3)[nH]n2)c1 | 33.1%
Cc1nc(CSCCC(=O)NCCNC(=O)OC(C)(C)C)cs1 | -30.7%
N#Cc1cc2c(nc1SCc1cc(O)nc(O)n1)CCCC2 | 32.3%
CCn1cc2c(n1)CN(S(=O)(=O)c1cn(C)cn1)CC2COC (configuration not stated) | -18.5%
CCS(=O)(=O)NC(CCSC)C(=O)Nc1cc(F)ccc1C (configuration not stated) | 67.1%
CNS(=O)(=O)c1cnccc1N1CCN(C(C)C)CC1 | -5.26%
Cc1cccc(NS(=O)(=O)c2cnn(C)c2)c1C#N | 18.9%
COc1ccc(NC(=O)c2ccc(CN3CC[C@H](O)C3)cc2)c(OC)n1 | 26.7%
CN(C)CCN1CCC2(CCCN(Cc3cccn3C)C2)C1=O (configuration not stated) | 33.1%
c1ccc2c(Cc3nnc([C@H]4CCN(C5CCCCC5)C4)o3)c[nH]c2c1 | 8.67%
CO[C@@H]1c2ccccc2C2(CCN(C(=O)CNS(C)(=O)=O)CC2)[C@H]1O | -6.61%
Cc1[nH]ncc1C(=O)N1CCCC(c2ccn[nH]2)C1 (configuration not stated) | 23.5%
CCOc1ccc(N(C)S(=O)(=O)c2c[nH]c(C(C)C)n2)cc1 | 10.3%
COC(=O)[C@H]1CN(C(=O)c2cscn2)C[C@@H]1c1ccc(F)cc1 | 32.8%
CNC(=O)C1CCN(C(=O)NCCc2ccc(Cl)s2)CC1 | 23.5%
CC(C)(C)c1cc(NC(=O)CNC2CCc3ncnn3C2)on1 (configuration not stated) | 48.4%
CC(=O)Nc1cccc2c1ccn2CC(=O)Nc1n[nH]c(CC(C)C)n1 | 71.3%
CCNC(=O)CN(CC)C(=O)c1cccc(Nc2cnn(C)c2)c1 | 70.3%
O=C(c1ccc(N2CCCCCC2)nn1)N1CCc2ccccc21 | -30%

SMILES | INHIBITION
O=C(CN1C(=O)CCC1=O)NCC1(O)CCc2ccccc21 (configuration not stated) | 5.58%
Cc1ccccc1NC1CCN(C(=O)CCc2ccco2)CC1 | -26.6%
CN(C)C(=O)CS(=O)(=O)Cc1cc(Cl)c2c(c1)OCCO2 | 16.9%
CCN(CC)C(=O)c1nnsc1-c1ccc(C)cc1 | 54.8%
CNC(=O)CC1CCN(C(=O)NCc2cn3c(C)cccc3n2)CC1 | 45.2%
O=C(C1CCOC1)N1CCN(CC(F)(F)F)c2ccccc21 (configuration not stated) | 34.2%
CC(C)c1noc(CN2CCN(C(=O)c3ccncc3F)CC2)n1 | -29.1%
O=C(c1ccoc1)N1CCc2ncc(Cn3cccn3)n2CC1 | -3.33%
O=C(CCCn1cncn1)N1CCC2(CC1)[C@H](O)C[C@@H]2OCCO | 54.4%
CC(C#N)NS(=O)(=O)c1cccc(C(C)C)c1 (configuration not stated) | 22.3%
Cc1cccc(CN(Cc2cccnc2)C2CC(C)(C)NC(C)(C)C2)n1 | 35.2%
COc1cc(C)nc(N2CCN(C(=O)COC3CCCC3)CC2)n1 | 26.36%
CC(C)(C)NC[C@@H]1CCC[C@@H]2CN(Cc3csnn3)C[C@@H]21 | -39.2%
CC1CN(C)c2ccccc2N(C(=O)c2c[nH]c(C(C)C)n2)C1 (configuration not stated) | 29.6%
O=C(Nc1ccc(Cl)cn1)C1CCCN(Cc2ccccn2)C1 (configuration not stated) | 15.7%
CC=C(C)C(=O)NS(=O)(=O)c1ccc(C(F)(F)F)cn1 | 13.8%
Cc1ccccc1C(=O)N1CCOC2(CNCCOC2)C1 (configuration not stated) | 55.1%
Cn1cncc1-c1nnc([C@H]2CCN(Cc3ccc(CO)o3)C2)o1 | -18.2%
CC(C)N(C)S(=O)(=O)N(Cc1cccs1)Cc1cccs1 | 14.6%

SMILES | INHIBITION
OCCN1CC2(CCN(CC3CC3)CC2)c2ccccc21 | 26%
CNc1ncc(C(=O)N2CCC3(CC2)Nc2ccccc2NC3=O)cn1 | 27.6%
Cc1cc(C)n(CC(=O)Nc2cc(-c3ccncc3)[nH]n2)n1 | 5.94%
CCOCC(=O)NC1(c2cccc(Cl)c2)CC1 | 57.3%
CC(C)COCCC(=O)Nc1cccnc1-n1cncn1 | 14.4%
CCN1CCN(C(=O)c2ccc3c(c2)CCCN3)[C@H]2CS(=O)(=O)C[C@H]21 | 33.2%
CNc1cc(N2CCCC2CNCc2cccc(C(N)=O)c2)ncn1 (configuration not stated) | 39.5%
CN1CCCc2cc(-c3cncn3CC(=O)NC(C)(C)C)ccc21 | 18.3%
CCc1nc(CCNC(=O)Nc2cccc(C(=O)NC)c2C)cs1 | -12.5%
CCc1c(NCc2ccc(F)cc2)cnn1CC(C)C | 22.6%
Cc1ccc(N2CCC(NC(C)c3cccs3)CC2)nc1 (configuration not stated) | 22.9%
COc1cc(C#N)ccc1OCC(=O)NS(=O)(=O)c1ccccc1 | 50.6%
COc1cccc(C(=O)NCc2ccccc2S(=O)(=O)N(C)C)c1 | 45.2%
CC(=O)NCC1CCN(C(=O)NCCOc2ccc3c(c2)CCC3)CC1 | 25.1%
O=S(=O)(C1CC1)N1C[C@H](Oc2ccccn2)[C@H]2OCCC[C@H]21 | 15.4%
CC(C)(C)C(O)CN1CCN(C(=O)COCC2CC2)CC1 (configuration not stated) | 10.6%
CCCN1CCN(C(=O)c2ccn(COc3ccc(F)cc3)n2)CC1 | 2.69%
CNCC(=O)Nc1ccc(-c2cnc(NCCS(C)(=O)=O)nc2)cc1 | 54.5%
CC(C)[C@H]1CN(Cc2c[nH]cn2)C[C@@H]1NC(=O)CC1CCC1 | 57.3%

— ChEMBL document CHEMBL4513216, “Probing the Open Global Health Chemical Diversity Library for Multistage-Active Starting Points for Next-Generation Antimalarials” (ACS Infect Dis, 2020)
